Read-out in assay [1]: Urokinase-type plasminogen activator receptor (uPAR), PLAUR (gene 5329)
Nature of the assay: BSK_CASM3C_uPAR: BioMAP Diversity Plus: CASM3C Assay for Urokinase-type plasminogen activator receptor (uPAR) Biomarker Activity (AID 2283054).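 Note: cell-surface uPAR protein level quantified by ELISA.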 The settings on record: primary human coronary artery smooth muscle cells; actives raise or lower the signal.

Read-out in assay [2]: Vascular cell adhesion molecule 1 (VCAM1), VCAM1 (gene 7412)
Nature of the assay: BSK_CASM3C_VCAM1: BioMAP Diversity Plus: CASM3C Assay for Vascular cell adhesion molecule 1 (VCAM1) Biomarker Activity (AID 2283055).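 Note: VCAM-1 protein level quantified by ELISA on the cells.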 The following applies: primary human coronary artery smooth muscle cells; actives raise or lower the signal.

Read-out in assay [3]: Epidermal growth factor receptor (EGFR), EGFR (gene 1956)
Nature of the assay: BSK_hDFCGF_EGFR: BioMAP Diversity Plus: hDFCGF Assay for Epidermal growth factor receptor (EGFR) Biomarker Activity (AID 2283057). The settings on record: primary human foreskin fibroblasts; actives raise or lower the signal. The gist of the method: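 Dosing human primary skin fibroblasts, then measuring surface EGFR by ELISA at 24 h, gives the endpoint; gains and losses relative to DMSO were fitted in both directions.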

Assay [4] can be described thus: BSK_hDFCGF_Proliferation: Cell Proliferation Assessment in the BioMAP Diversity Plus: hDFCGF Assay (AID 2283059).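 Note: curves fitted for both rise and fall of signal versus DMSO baseline.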 The following applies: primary human foreskin fibroblasts. The gist of the method:
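Sub-confluent human foreskin fibroblast cultures receive test chemical […]. Relative cell number is quantified by sulforhodamine B staining (0.1%, after 10% TCA fixation) at 560 nm, with bidirectional fitting referenced to DMSO.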

Read-out in assay [5]: Macrophage colony-stimulating factor (MCSF), CSF1 (gene 1435)
Nature of the assay: BSK_hDFCGF_MCSF: BioMAP Diversity Plus: hDFCGF Assay for Macrophage colony-stimulating factor (MCSF) Biomarker Activity (AID 2283060). The following applies: primary human foreskin fibroblasts; actives raise or lower the signal. The gist of the method:
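Human foreskin primary fibroblasts were treated with test chemical for 24 h, and M-CSF was then measured by ELISA. Data were fitted bidirectionally against DMSO as the negative control and activity baseline.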

Read-out in assay [6]: TIMP metallopeptidase inhibitor 1 (TIMP1), TIMP1 (gene 7076)
Nature of the assay: BSK_hDFCGF_TIMP1: BioMAP Diversity Plus: hDFCGF Assay for TIMP metallopeptidase inhibitor 1 (TIMP1) Biomarker Activity (AID 2283062). The settings on record: primary human foreskin fibroblasts; actives raise or lower the signal. In short, it runs like this:
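Primary human foreskin fibroblasts in the hDFCGF system were dosed with compound for 24 h, then TIMP-1 was measured by ELISA. Activity was fitted bidirectionally relative to DMSO control; parallel SRB staining assessed cytotoxicity.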

Read-out in assay [7]: Monokine induced gamma interferon (MIG), CXCL9 (gene 4283)
Nature of the assay: BSK_hDFCGF_MIG: BioMAP Diversity Plus: hDFCGF Assay for Monokine induced gamma interferon (MIG) Biomarker Activity (AID 2283063). The following applies: primary human foreskin fibroblasts; actives raise or lower the signal. In short, it runs like this:
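ELISA read-out of MIG from primary human dermal fibroblasts 24 h post-dosing. Gain or loss of signal fitted bidirectionally, DMSO as baseline.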

Read-out in assay [8]: Matrix Metallopeptidase 1 (MMP1), MMP1 (gene 4312)
Nature of the assay: BSK_hDFCGF_MMP1: BioMAP Diversity Plus: hDFCGF Assay for Matrix Metallopeptidase 1 (MMP1) Biomarker Activity (AID 2283064). The following applies: primary human foreskin fibroblasts; actives raise or lower the signal. The gist of the method:
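MMP1 levels quantified by ELISA 24 h after dosing human dermal fibroblast cultures, with parallel SRB total-protein staining for overt cytotoxicity. Data fitted in both directions against DMSO baseline.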

Read-out in assay [9]: Vascular cell adhesion molecule 1 (VCAM1), VCAM1 (gene 7412)
Nature of the assay: BSK_hDFCGF_VCAM1: BioMAP Diversity Plus: hDFCGF Assay for Vascular cell adhesion molecule 1 (VCAM1) Biomarker Activity (AID 2283065).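 For AC50: VCAM-1 protein level quantified by ELISA after 24 h chemical exposure.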 The settings on record: primary human foreskin fibroblasts; actives raise or lower the signal. In short, it runs like this:
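Primary human foreskin fibroblasts (hDFCGF system) were dosed with chemical and VCAM-1 was measured by ELISA 24 h later. Bidirectional curve fitting used DMSO as negative control and activity baseline.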

Read-out in assay [10]: Plasminogen activator inhibitor-1 (PAI1), SERPINE1 (gene 5054)
Nature of the assay: BSK_hDFCGF_PAI1: BioMAP Diversity Plus: hDFCGF Assay for Plasminogen activator inhibitor-1 (PAI1) Biomarker Activity (AID 2283066). The settings on record: primary human foreskin fibroblasts; actives raise or lower the signal. The gist of the method: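 Fibroblasts from human foreskin were treated with test chemical. After 24 h, PAI-1 was measured by ELISA. Activity was fitted in both directions relative to DMSO.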

Read-out in assay [11]: Intercellular Adhesion Molecule 1 (ICAM1), ICAM1 (gene 3383)
Nature of the assay: BSK_KF3CT_ICAM1: BioMAP Diversity Plus: KF3CT Assay for Intercellular Adhesion Molecule 1 (ICAM1) Biomarker Activity (AID 2283067). The settings on record: primary human keratinocytes with fibroblasts; actives raise or lower the signal. The gist of the method:
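Human keratinocyte plus foreskin fibroblast primary co-culture was exposed to chemical for 24 h. ICAM-1 was then quantified by ELISA, and the data were fit bidirectionally against DMSO as the negative control and baseline.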

Read-out in assay [12]: Interferon-gamma inducible Protein 10 (IP10), CXCL10 (gene 3627)
Nature of the assay: BSK_KF3CT_IP10: BioMAP Diversity Plus: KF3CT Assay for Interferon-gamma inducible Protein 10 (IP10) Biomarker Activity (AID 2283068). The following applies: primary human keratinocytes with fibroblasts; actives raise or lower the signal. In short, it runs like this: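 ELISA read-out of IP-10 after 24 h chemical dosing of human skin primary co-culture (keratinocytes, foreskin fibroblasts). Gain or loss of signal relative to DMSO, bidirectional curve fit.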

Assay [13] can be described thus: BSK_KF3CT_SRB: Viability Assessment in the BioMAP Diversity Plus: KF3CT Assay (AID 2283069). The settings on record: primary human keratinocytes with fibroblasts. In short, it runs like this: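 Cytotoxicity was gauged by SRB staining (0.1% SRB, 10% TCA fixation, 560 nm) of parallel cultures at 24 h. The cells were primary human skin keratinocytes co-cultured with fibroblasts, and activity was fitted in both directions against DMSO.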

Read-out in assay [14]: Interleukin-1 alpha (IL1a), IL1A (gene 3552)
Nature of the assay: BSK_KF3CT_IL1a: BioMAP Diversity Plus: KF3CT Assay for Interleukin-1 alpha (IL1a) Biomarker Activity (AID 2283070). The following applies: primary human keratinocytes with fibroblasts; actives raise or lower the signal. The gist of the method:
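IL-1a was detected by ELISA 24 h after chemical treatment of a co-culture of human skin keratinocytes and foreskin fibroblasts. Gain or loss of signal was fitted against the DMSO baseline.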

Read-out in assay [15]: TIMP metallopeptidase inhibitor 2 (TIMP2), TIMP2 (gene 7077)
Nature of the assay: BSK_KF3CT_TIMP2: BioMAP Diversity Plus: KF3CT Assay for TIMP metallopeptidase inhibitor 2 (TIMP2) Biomarker Activity (AID 2283071). The following applies: primary human keratinocytes with fibroblasts; actives raise or lower the signal. In short, it runs like this: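 Chemicals were dosed onto human skin primary co-cultures of keratinocytes and foreskin fibroblasts, and TIMP-2 was measured by ELISA after 24 hours. Activity in either direction was fitted relative to DMSO.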

Read-out in assay [16]: Transforming growth factor beta 1 (TGFb1), TGFB1 (gene 7040)
Nature of the assay: BSK_KF3CT_TGFb1: BioMAP Diversity Plus: KF3CT Assay for Transforming growth factor beta 1 (TGFb1) Biomarker Activity (AID 2283072). The following applies: primary human keratinocytes with fibroblasts; actives raise or lower the signal. The gist of the method:
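KF3CT co-culture (keratinocytes + fibroblasts), 24 h exposure → TGF-b1 ELISA → bidirectional fit, DMSO = baseline. Parallel SRB total-protein staining (0.1% SRB, 10% TCA fixation, 560 nm) for cytotoxicity.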

Read-out in assay [17]: C-C motif chemokine 2 (Homo sapiens) (UniProt P13500)
Nature of the assay: BSK_KF3CT_MCP1: BioMAP Diversity Plus: KF3CT Assay for Monocyte Chemoattractant Protein 1 (MCP1/CCL2) Biomarker Activity (AID 2283073). The settings on record: primary human keratinocytes with fibroblasts; actives raise or lower the signal. In short, it runs like this: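 Human keratinocyte plus foreskin fibroblast primary co-culture exposed to chemical for 24 h. MCP-1 levels measured by ELISA. Bidirectional curve fitting relative to DMSO negative control as baseline.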

Assay [18] in a line: BSK_hDFCGF_SRB: Viability Assessment in the BioMAP Diversity Plus: hDFCGF Assay (AID 2283061).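 Note: cells exposed to compound for 24 h before the read.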 The following applies: primary human foreskin fibroblasts. In short, it runs like this:
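Human foreskin primary fibroblasts were treated with compound and assessed 24 h after dosing. Total protein was measured by sulforhodamine B staining (0.1% SRB after 10% TCA fixation, 560 nm read) as a cytotoxicity marker, with bidirectional fitting against DMSO baseline.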

This is an account of results in PubChem BioAssay (EPA / NIEHS).

Activity calls are given as the source filed them. Rule for the calls: active = hit-call score of the fitted dose curve at least 0.9, where 1 is the maximum; inactive = score below 0.9.

Broadly, the AC50 is the concentration at which the activity in the assay is half-maximal. Regarding `CCOP(=S)(OCC)Oc1nc(Cl)c(Cl)cc1Cl`, the outcome in [1], in assay [2], in assay [3], in assay [6], in [7] and in assay [11] was inactive. In addition, the result in assay [12], in [13], in [14], in assay [15], in [16] and in assay [17] was inactive. For the same molecule, the AC50 in assay [4] is 14.9 µM (active); in [5] it was 11.9 µM (active); in assay [8], 4.93 µM (active); in assay [9], 7.1 µM (active); in assay [10], 13.3 µM (active).
`O=C(OC1CCCCC1)c1ccccc1C(=O)OC1CCCCC1`: the outcome in assay [1], in assay [2], in assay [11], in [12], in assay [13] and in assay [17] was inactive. The AC50 in assay [3] was 20.9 µM (active); in [4], 10.2 µM (active); in assay [5], 11 µM (active); in [6], 14.3 µM (active); in assay [7], 16.4 µM (active); in assay [8], 20.9 µM (active). Further, the AC50 in assay [9] was 6.34 µM (active); in assay [10] it was 12.3 µM (active); in assay [14], 15.3 µM (active); in assay [15] it was 20.9 µM (active); in assay [16], 2.62 µM (active).
`Nc1ccc(-c2ccc(N)c(Cl)c2)cc1Cl`: the outcome in assay [1], in assay [2], in assay [3], in assay [5], in assay [18] and in assay [6] was inactive. The result in assay [7], in assay [8], in [9], in [10], in [11] and in [12] was inactive. Besides, the outcome in assay [13], in [14], in assay [15], in assay [16] and in assay [17] was inactive. In addition, the AC50 in [4] is 0.922 µM (active).
On to `C=CC(=O)OCCCCCC(C)C`, for which the result in assay [1], in assay [2], in [3], in [4], in assay [5] and in assay [6] was inactive. For the same molecule, the result in [7], in [8], in [9], in [10], in [11] and in assay [12] was inactive. Also, the outcome in [13], in [14], in [15], in [16] and in assay [17] was inactive.
In the case of `ClC1=C(Cl)[C@]2(Cl)[C@H]3[C@H]([C@H]4C=C[C@H]3C4)[C@@]1(Cl)C2(Cl)Cl`, the result in assay [1], in assay [2], in assay [3], in assay [6], in assay [7] and in assay [8] was inactive. The outcome in assay [11], in [12], in assay [13], in assay [14], in assay [15] and in assay [17] was inactive. The AC50 in assay [4] is 8.76 µM (active); in [5], 0.492 µM (active); in assay [9], 6.26 µM (active); in assay [10] it was 1.16 µM (active); in assay [16], 2.86 µM (active).
